# Data published in PubChem BioAssay (Tox21).
# Records with an inconclusive call do not appear. A call without a number means that no potency is given here. The source made the active and inactive calls. Calls follow the shape of the dose curve; as a rule, active = well fitted cell-killing curve with a large enough effect in the repeat runs; inconclusive = weak or mixed curves, or effect the other way; inactive = flat fitted curve, though single readings scatter.
# Assay: Nuclear factor erythroid 2-related factor 2/antioxidant responsive element (Nrf2/ARE) small molecule agonists: qHTS cell viability counter screen in human keratinocytes (AID 1919968); also: nearly all actives have a fitted effect of over 55% in size
# Details: KeratinoSens HaCaT ARE cells viability, CellTiter-Fluor, 24 h; series mostly up to 92.4 µM
# Outline: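 Cells of the KeratinoSens line were plated at 1,500 per well and left for 5 h before compound transfer from DMSO stocks. After a 23 h incubation (37 C, 5% CO2), CellTiter-Fluor was added. Signal was taken as fluorescence intensity 1 h later.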
SMILES,Potency,"activity change, negative = cytotoxicity"
Nc1nc(=O)n([C@@H]2O[C@H](CO)[C@@H](O)[C@@H]2F)cc1I,inactive,–
Cc1cc(C)cc(O)c1,inactive,–
COc1cc(C(=O)N2CCOCC2)cc(OC)c1OC,inactive,–
CCCO,inactive,–
CC12CCC(C1)C(C)(C)C2O (centres undefined),inactive,–
[O]=[Zr],inactive,–
C1CCC(SSC2CCCCC2)CC1,inactive,–
CCCC[C@H]1CN(CC2CCOCC2)C(=O)OC12CCN(C1(C)CCN(C(=O)c3c(C)ncnc3C)CC1)CC2,inactive,–
Cc1ccccc1S(=O)(=O)O,inactive,–
NC(=O)c1ccc(N)cc1,inactive,–
FC(F)(F)C(Cl)Br (centres undefined),inactive,–
CCCCCCCCSCCO,inactive,–
Cc1ccccc1C(N)=O,inactive,–
CC12CC3CC(C)(C1)CC(N)(C3)C2,inactive,–
O[C@@H]([C@H](O)[C@H](O)CBr)[C@H](O)CBr,inactive,–
CCOc1ccc(N)c([N+](=O)[O-])c1,inactive,–
CC(=O)NCc1c(I)c(NC(C)=O)c(I)c(C(=O)O)c1I,inactive,–
Nc1cc([N+](=O)[O-])ccc1Cl,inactive,–
Cc1c(C(=O)c2c[nH]n(C)c2=O)ccc(S(C)(=O)=O)c1C1=NOCC1,inactive,–
CC(C[N+](C)(C)C)OC(N)=O (centres undefined),inactive,–

SMILES,Potency,"activity change, negative = cytotoxicity"
O=S(=O)(O)c1ccccc1O,inactive,–
Cc1cccc(N(C)C)c1,inactive,–
OCC1CCC(CO)CC1 (centres undefined),inactive,–
C=CCOC(=O)CCCCCC,inactive,–
CCN(CC)S(=O)(=O)c1ccc(C(=O)O)cc1,inactive,–
NNS(=O)(=O)c1ccc(Oc2ccc(S(=O)(=O)NN)cc2)cc1,inactive,–
O=Cc1ccc(C(=O)O)cc1,inactive,–
COCCOCCOCCOCCOC,inactive,–
C=C(C)[C@H]1CC=C(C)CC1,inactive,–
CC(C)C1CCC(O)CC1 (centres undefined),inactive,–
C=CC(C)(CCC=C(C)C)OC(=O)CC (centres undefined),inactive,–
[O-][n+]1ccc(Cl)cc1,inactive,–
CC(C)CCO,inactive,–
O=C(O)CCS,inactive,–
Cc1cc(C)c(N=Nc2c(O)c(S(=O)(=O)O)cc3cc(S(=O)(=O)O)ccc23)cc1C,–,-4.24% [at 8.39 µM] (inactive)
Cc1ccc(Nc2ccc(O)c3c2C(=O)c2ccccc2C3=O)cc1,inactive,–
C1=COCCC1,inactive,–
NCCNCCN,inactive,–
CC(=O)N1C[C@H](O)C[C@H]1C(=O)O,inactive,–
